Screen size: about 360,000 compounds; about 2,700 (0.75%) were called active. What follows is part of a selection rich in actives, with near analogues and random picks from the rest. Unmarked numbers belong to inactive results. Cut-off read from the data, not from the text of the source: active = inhibition above about 4.5%; inactive = the rest.
What follows are compounds tested on Methionine sulfoxide reductase A (Bos taurus) (assay: inhibition of methionine sulfoxide reductase A – biochemical, absorbance, bovine, HTS, primary screen (AID 651718;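 note: 0% = vehicle wells with enzyme and 100% = reference inhibitor wells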)). Details: purified bovine MsrA, absorbance read-out; at 15.5 µM; active compounds read high.

Compound | inhibition
CC[C@H](NC(=O)[C@H](Cc1ccccc1)NC(=O)[C@H]1O[C@@H](n2cnc3c(=O)[nH]c(N)nc32)[C@H](O)[C@@H]1O)c1ccccc1 | 0.98%
CCCCCCCCN1C(=O)[C@@H](CC(=O)NCc2ccc(C)o2)C[C@@]2(C(=O)OC)C1=C[C@H](C(C)(C)C)O[C@@H]2C | -0.4%
Cc1ccc(N2CCN(C3=NC(=O)/C(=C\c4cccs4)S3)CC2)cc1 | 5.14% (active)
CC(=NNC(=O)c1ccc2nc[nH]c2c1)c1ccc(Br)cc1 | -0.04%
Cc1ccc(S(=O)(=O)c2c(N)n(C)c3nc4ccccc4nc23)cc1 | 4.64% (active)
CC1CCCCN1S(=O)(=O)c1ccc(S(=O)(=O)N(CC(=O)Nc2ccccc2)Cc2cccs2)cc1 (configuration not stated) | -0.63%
COc1ccc(N2C(=O)C3C(C2=O)C(C(=O)c2ccccc2)N2CCCC32)cc1 (configuration not stated) | 1.03%
CC(=O)c1ccc(N2CCN(C(=O)c3ccc4nc[nH]c4c3)CC2)cc1 | 4.75% (active)
CC1CCCN(c2cccc3c2S(=O)(=O)N(Cc2ccc(F)cc2)[C@@H](C)[C@H](c2ccccc2)O3)C1 (some centres not stated) | 0.93%
CCOC(=O)C(C)n1cnc2c(nnn2-c2ccc(F)cc2)c1=O (configuration not stated) | -0.86%
CC(=O)C1=C(O)C(=O)N(c2ccc(Br)cc2)C1c1ccc([N+](=O)[O-])cc1 (configuration not stated) | 3.13%
COc1ccc(CCNC(=O)CCc2ccccc2O)cc1OC | -1.41%
Cc1cccc2cc(C#N)c(N3CCCC3)nc12 | 7.71% (active)
Cc1ccc(/C=N/NC(=S)NC2CCCCC2)o1 | 4.73% (active)
CC1=NNC(=O)C1CCC(=O)N/N=C\c1ccc(Cl)c(Cl)c1 (configuration not stated) | 0.26%
COc1ccc(/C=C/C(=O)Nc2ccc(C34CC5CC(CC(O)(C5)C3)C4)cc2)cc1OC | 2.4%
CCCCOCC1CN(CCCC)S(=O)(=O)c2c(Oc3ccc(F)cc3)cccc2O1 (configuration not stated) | 0.09%
COc1cc(C2CC(=O)N3CN(Cc4ccccc4)CSC3=C2C#N)ccc1OCc1ccccc1 (configuration not stated) | 0.9%
CCCOc1cccc(C(=O)NCCCNC(=O)c2cccnc2)c1 | -0.09%
COC(=O)CN1C(=O)C(O)=C(C(C)=O)C1c1ccc([N+](=O)[O-])cc1 (configuration not stated) | 4.6% (active)
CCOc1ccccc1C(=O)N1CCC[C@@H]1C(=O)N1CCC[C@H]1C(=O)NCc1ccccc1 | 0%
O=C(Nc1cccc(F)c1)[C@@H]1CCCN1 | 0.99%
Cc1ccc2nc(-c3ccc(CN4CCC(n5cc(-c6ccccc6)[nH]c5=O)CC4)cc3)c(-c3ccccc3)nc2c1 | 1.47%
O=C(N[C@H](C(=O)N1CCC[C@H]1C(=O)NCCc1ccccc1Cl)c1ccccc1)c1ccccc1 | -1.55%
COc1ccccc1Cc1c(-c2ccc(F)cc2)nc2ccc(C)cn12 | -0.14%
Cc1[nH]c2ccccc2c1CC(=O)Nc1ccc(Nc2cccnc2)c(-c2cccc(Cl)c2)c1 | 0.91%
Cc1ccc(C)c(CN2CCC(CNC(=O)C3CCCN(c4ncnc5c4nc4n5CCCCC4)C3)CC2)c1 (configuration not stated) | 1.23%
